Assay outcomes: PubChem BioAssay, National Center for Advancing Translational Sciences (NCATS)
An excerpt weighted towards active compounds, which were near 2.5% of everything screened.
TSG101-PTAP inh: inhibitors of HIV-1 PTAP binding to human TSG101, validation. Q99816. Fluorescence polarization, FITC-PTAP peptide/Tsg101, 20 min. Potency, µM (titrated, usually from 115 µM), actives largely listed as inhibitors. 44,000 tested, under 10 active. AID 1347069; also: potency is read from the fitted curve at half-maximal effect; 0% is about no effect
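Compounds pinned into 10 uM Tsg101 binding domain, then 50 nM FITC-PTAP peptide added in pH 7.5 HEPES buffer; FP read after 20 min, room temperature. Total S+P intensity flags fluorescent compounds; active cut-off <25 µM, efficacy <60%.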
B2AR arrestin ag: agonists recruiting beta-arrestin to human beta2-adrenergic receptor | HTLA Tango cells, beta-arrestin recruitment, luciferase luminescence, 18 h | AID 1347077 | Potency, µM (series often up to 46.1 µM), most hits filed as activators | P07550 | 44,000 tested, under 10 active;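 also: potency is read from the fitted curve at half-maximal effect; 0% = DMSO and full agonism = EC100 isoproterenol or metaproterenol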
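Luminescence read-out: arrestin recruitment to recombinant beta2-AR releases tTA, inducing luciferase. Cells exposed 18 hr at 37 degrees C to up to 46 microM compound; %Activity from corrected signal, concentration-response curves classified by r2, magnitude and efficacy.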
GALK inh: inhibitors of human galactokinase (GALK) | 44,000 tested, under 10 active | P51570 | recombinant GALK, Kinase-Glo ATP luminescence, 1 h | Potency, µM (titrated, usually from 57.5 µM), for the others: top-dose activity, negative = inhibition, usual class: inhibitors | AID 1347072;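 also: plate controls were full GALK reaction for no effect and reaction lacking GALK for full effect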
Target sequence (P51570 whole entry, looked up): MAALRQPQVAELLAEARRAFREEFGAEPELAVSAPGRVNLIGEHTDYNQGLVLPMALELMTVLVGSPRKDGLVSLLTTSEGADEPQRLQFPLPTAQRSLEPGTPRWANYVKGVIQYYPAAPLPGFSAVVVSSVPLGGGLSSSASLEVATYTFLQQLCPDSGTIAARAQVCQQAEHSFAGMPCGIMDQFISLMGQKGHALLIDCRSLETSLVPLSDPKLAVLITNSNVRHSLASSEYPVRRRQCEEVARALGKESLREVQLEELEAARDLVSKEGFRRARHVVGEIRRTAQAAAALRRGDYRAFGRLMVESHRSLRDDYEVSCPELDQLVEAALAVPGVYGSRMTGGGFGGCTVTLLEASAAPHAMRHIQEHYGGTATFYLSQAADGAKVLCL
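5 nM GALK with 35 µM ATP and 100 µM galactose in HEPES pH 8.0, MgCl2, NaCl, DTT, BSA; 1 h RT reaction, remaining ATP detected by Kinase-Glo Plus luminescence after 10 min; qHTS concentration series.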
GPR32 ag: GPR32 (DRV1) agonism, beta-arrestin recruitment; CHO-K1 GPR32 beta-arrestin PathHunter luminescence, 90 min; zero percent set by DMSO-only wells; activation, % at 76.9 µM; actives 2.5% (n = 48,000);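 active = activation of at least 60% and not above a set upper limit, about 1 call in 100 departs from these limits; inconclusive = activation of 40% to 60%, or above that upper limit; inactive = activation under 40%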; also: 0% is about no effect
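Luminescent readout of beta-Gal complementation quantifies ligand-induced beta-arrestin association with GPR32 in CHO-K1 cells; 90 min compound incubation at 37 °C, detection 1 h at room temperature.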
* hit, by the source's call; i = inactive; ? = inconclusive; . = no result given. Unless noted, calls follow the shape of the dose curve; as a rule, active = well fitted curve in the direction sought with a large enough effect; inconclusive = small, poorly fitted or top-dose-only effect, or another doubt; inactive = no such curve, though single readings can be large; an effect the other way counts as inactive or inconclusive.

SMILES	TSG101-PTAP inh	B2AR arrestin ag	GALK inh	GPR32 ag
CC(=O)Nc1ccc(S(=O)(=O)Nc2nc3n(n2)C(c2ccccc2)C=C(c2ccc(Cl)cc2)N3)cc1 (stereo not given)	?	i	-9%	84*
CS(=O)(=O)Nc1ccc(-c2nc3ccccc3s2)cc1	i	i	0%	100*
CCCc1ncc(C(=O)O)s1	.	.	.	-6
COc1ccc(-c2nc(C)c(CCNC(=O)C(=O)Nc3c(C)cccc3C)s2)cc1OC	i	i	-1%	70*
O=c1c2oc3ccccc3c2n(Cc2ccccc2Cl)c(=O)n1Cc1ccc2c(c1)OCO2	i	i	2%	-9
Cc1c(Cl)cccc1Nc1nn2c(=O)c3ccc(C(=O)NCCc4ccccc4)cc3nc2s1	i	i	0%	4
COc1ccc(C)cc1NC(=O)Cn1c(=O)oc2cc(S(=O)(=O)N3CCCCC3)ccc21	i	i	-1%	84*
CCSc1nn(CC(=O)Nc2cccc(CC)c2)c(N)c1S(=O)(=O)c1ccccc1	i	i	-3%	94*
CO[C@@]1(NC(=O)C(C(=O)O)c2ccc(O)cc2)C(=O)N2C(C(=O)O)=C(CSc3nnnn3C)CO[C@@H]21 (stereo not given in full)	.	.	.	63*
CC(C)(C)C1CCC(CC2=C(O)c3ccccc3C(=O)C2=O)CC1 (stereo not given)	.	.	.	-11
CCS(=O)(=O)N1CCc2cc(C(=O)Nc3ccc(Br)cc3F)ccc21	i	i	0%	74*
CCCCN1CCCc2cc(CN(CCCN3CCOCC3)C(=O)Nc3ccc(CC)cc3)ccc21	i	i	-4%	14
Cc1noc(NS(=O)(=O)c2ccc(NC(=O)c3ccc(Br)cc3)cc2)c1C	i	i	0%	13
O=C1N(Cc2ccccc2Cl)c2ccccc2C1(O)c1c[nH]c2ccccc12 (stereo not given)	i	i	-2%	84*
COc1ccc(OCC(=O)Nc2ccc(-c3nc4cc(Cl)ccc4o3)cc2)cc1	i	i	-3%	3
CCc1ccccc1NC(=O)C1CCN(C2=NS(=O)(=O)C(c3ccc(C)c(C)c3)=C2C)CC1	i	i	-1%	89*
CCOC(=O)c1cccc(Nc2c3c(nc4ccccc24)CCC3)c1	i	i	9%	78*
CCCCCCCCCCCCOCCO	.	.	.	14
CCOC(=O)C(O)c1ccccc1 (stereo not given)	.	.	.	7
CCCC(O)c1nc2ccccc2n1CCCCOc1ccc(OC)cc1 (stereo not given)	i	i	3%	91*
CCc1cnc2c(c1SCC(=O)Nc1cc(Cl)ccc1OC)c(=O)n(C)c(=O)n2C	i	i	-1%	9
COc1ccc(C2C=C(c3ccccc3)Nc3nc(NS(=O)(=O)c4ccc(Cl)cc4)nn32)cc1 (stereo not given)	i	i	2%	?
CCCCCCC[N+](CC)(CC)CCCCc1ccc(Cl)cc1	.	.	.	87*
CCN(CC)S(=O)(=O)c1nnc(NC(=O)c2ccc(C(C)C)cc2)s1	i	i	0%	75*
COC(=O)c1cc(Cl)ccc1NC(=O)CSc1ncc(S(=O)(=O)c2ccc(Br)cc2)c(=O)[nH]1	i	i	-11%	100*
SMILES	TSG101-PTAP inh	B2AR arrestin ag	GALK inh	GPR32 ag
Cc1ccc(C)c(S(=O)(=O)c2cnc(SCC(=O)Nc3ccc(F)cc3F)[nH]c2=O)c1	i	i	?	3
CCc1ccc(CNC(=O)CN(c2ccc(C)cc2)S(=O)(=O)N(C)C)cc1	i	i	-1%	87*
Cc1ccc(C2C=C(c3ccccc3)Nc3nc(NS(=O)(=O)c4ccccc4)nn32)cc1 (stereo not given)	?	i	3%	?
CC(C)Oc1ccc(CNC(=O)Cn2nc(N3CCN(c4ccccc4)CC3)ccc2=O)cc1	i	i	-3%	68*
CCCCN1CC(c2nc3ccccc3n2CCCCOc2cccc(C)c2C)CC1=O (stereo not given)	i	i	-9%	109*
Cc1ccc(Nc2nc(C(N)=O)c(NC(=O)c3ccccc3Br)s2)cc1	i	i	-1%	61*
Cc1nn2c(=O)cc(COC(=O)C(c3ccccc3)c3ccccc3)nc2s1	i	i	0%	-8
Cc1cc(C)cc(NS(=O)(=O)c2ccc3[nH]cc(C(=O)NCc4ccco4)c(=O)c3c2)c1	i	i	7%	99*
Cc1cccc(C(=O)Nc2ccc(-c3nc4ccccc4s3)cc2Cl)c1	i	i	2%	92*
CCOc1c(Cl)cc(CNc2ccc3[nH]c(=O)[nH]c3c2)cc1OC	i	i	-1%	85*
CC(C)(C)c1ccc(C(=O)CCCCl)cc1	.	.	.	13
C#CC(C)(CC)OC(=O)c1ccccc1C(=O)O (stereo not given)	.	.	.	37
CCCCCn1c(=N)n(CC(O)COc2cccc(C)c2)c2ccccc21 (stereo not given)	i	i	4%	90*
COc1cccc(CNC(=O)Cn2c(SCC(=O)Nc3ccc(C)c(C)c3)nc3ccccc32)c1	i	i	-1%	113*
CCc1ccc(CNCc2c(C(=O)O)n(Cc3ccc(C)cc3)c3cc(C)ccc23)cc1	i	i	0%	33
Cn1cnc(S(=O)(=O)N2CCC(C(=O)Nc3ccc(Cl)c(C(F)(F)F)c3)CC2)c1	i	i	-5%	33
Cc1nc(-c2ccc(S(=O)(=O)Nc3ccc(C)c(N(C)C)c3)cc2)co1	i	i	2%	44
CCOc1ccc(Cc2nccc3cc(OCC)c(OCC)cc23)cc1OCC	.	.	.	88*
CC(=O)Nc1ccc(S(=O)(=O)NCc2cccn2Cc2cccc(C)c2)cc1	i	i	1%	88*
CN(CCCN1c2ccccc2CCc2ccccc21)CC(=O)c1ccc(Cl)cc1	.	.	.	109*
CCCNC(=O)Cn1nc(-c2ccc(F)cc2)c2cnc3ccc(F)cc3c21	i	i	0%	7
COc1ccc(S(=O)(=O)N(CC(=O)NC(C)c2ccccc2)c2ccc(C)cc2)cc1OC (stereo not given)	i	i	3%	76*
CN(C)[C@@H]1C(=O)C(C(=O)NCN2CCCC2)=C(O)[C@@]2(O)C(=O)C3=C(O)c4c(O)cccc4[C@@](C)(O)C3C[C@@H]12 (stereo not given in full)	.	.	.	-6
Cn1ccc2c(OCC(=O)Nc3ccc(OC(F)(F)F)cc3)cccc2c1=O	i	i	-3%	36
Cc1ccc2c(=O)cc(C(=O)Nc3ccc(S(=O)(=O)Nc4ncccn4)cc3)oc2c1C	i	i	9%	67*
SMILES	TSG101-PTAP inh	B2AR arrestin ag	GALK inh	GPR32 ag
Cc1ccc(OCC(=O)Nc2ccc(S(=O)(=O)Nc3cc(C)on3)cc2)c(Br)c1	i	i	0%	?
C=CCn1c(=O)n([C@@H]2O[C@H](CO)[C@@H](O)[C@H]2O)c2nc(N)[nH]c(=O)c21	.	.	.	28
Cc1ccccc1Cn1nc(C)c(NC(=O)c2cc(CC(C)C)on2)c1C	i	i	4%	64*
CC(=O)N[C@H]1[C@H]([C@H](O)[C@H](O)CO)OC(C(=O)O)=C[C@@H]1N=C(N)N	.	.	.	0
Cc1cc(N2CCN(C)CC2)nc2ccc(NC(=O)Nc3ccc(Cl)cc3)cc12	i	i	1%	118*
O=C1N(Cc2ccccc2)c2ccccc2C1(O)c1c[nH]c2ccccc12 (stereo not given)	i	i	6%	?
COC(=O)c1ccc(C2Nc3c(C)cc(C)cc3C3C=CCC32)cc1 (stereo not given)	i	i	4%	79*
